# From PubChem BioAssay (NCATS)
# Where “and” joins values, the source holds several entries; their conditions need not be identical. Equal entries are not always repeated. Results filed as inconclusive are left out. A call without a number means that no potency is given here. Calls of active or inactive are those of the source. Unless noted, the call rests on the fitted dose curve.
# Key:
# [1] = Cell Viability - Hek293 (AID 427;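 active means compounds whose dose-response curve shows a full or clear partial loss of cell viability, called from curve shape rather than a numeric limit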;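 further: potency means the concentration at half of the fitted maximal effect; cells exposed to compound for 40 hours at 37 °C before reading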); conditions: qHTS
# Method in brief: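 AC50 values derive from Hill-modelled concentration-response of ATP-based luminescence, normalized between DMSO-only and 100 uM tamoxifen controls. Cells were exposed in complete culture medium for 40 hr at 37 °C before detection.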
# [2] = Cell Viability - MRC5 (AID 434); conditions: MRC5 lung fibroblast viability, qHTS;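 further: potency means the concentration at half of the fitted maximal effect; potency reflects cytotoxicity seen as loss of intracellular ATP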
# Method in brief: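 qHTS cytotoxicity in human lung fibroblast MRC5 cells; 40 hr treatment, 37 °C; cellular ATP by luciferase luminescence; DMSO = 0%, 100 uM tamoxifen = 100% inhibition; Hill-fit AC50.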
# [3] = Cell Viability - H-4-II-E (AID 543; active means well fitted curve in the direction sought with a large enough effect; an effect the other way counts as inactive or inconclusive; further: nearly all actives have a fitted effect of over 35% in size; further: potency means the concentration at half of the fitted maximal effect); conditions: H-4-II-E rat hepatoma viability; series mostly up to 92.2 µM
# Method in brief: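 Luminescent ATP signal (CellTiter-Glo) served as the viability read-out, with cytotoxicity seen as a concentration-dependent ATP drop. Cells were treated for 40 hours in complete medium. AC50 values derive from Hill-equation modelling.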
# [4] = MultiTox-Fluor Cytotoxicity Assay - LYMP1-002 - Dead Cells (AID 960; active means well fitted curve in the direction sought with a large enough effect; an effect the other way counts as inactive or inconclusive; further: nearly all actives have a fitted effect of over 60% in size; further: potency means the concentration at half of the fitted maximal effect); conditions: LYMP1-002 lymphoblastoid cells, dead-cell protease fluorescence; series mostly up to 46.1 µM
# Method in brief: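 LYMP1-002 cells 2500/well; 5 hr 37 C pre-incubation; compound 16 hr 37 C; MultiTox-Fluor reagent 60 min RT; dead-cell fluor Ex/Em 485/520. Norm. to DMSO (0%) vs 15 uM tetraoctylammonium bromide (100%); Hill AC50.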
# [5] = target: Glucocorticoid receptor (Homo sapiens) (UniProt P04150); assay: qHTS assay for small molecule agonists of glucocorticoid receptor signaling (AID 588532; active means well fitted curve in the direction sought with a large enough effect in the signal ratio, with a control signal flat; the % refers to the signal ratio); conditions: HeLa MMTV-bla, beta-lactamase ratio, agonist, 18 h; stronger effect = higher value; percent of dexamethasone control, DMSO zero
# Chain of Glucocorticoid receptor (Homo sapiens) (P04150 whole entry, looked up): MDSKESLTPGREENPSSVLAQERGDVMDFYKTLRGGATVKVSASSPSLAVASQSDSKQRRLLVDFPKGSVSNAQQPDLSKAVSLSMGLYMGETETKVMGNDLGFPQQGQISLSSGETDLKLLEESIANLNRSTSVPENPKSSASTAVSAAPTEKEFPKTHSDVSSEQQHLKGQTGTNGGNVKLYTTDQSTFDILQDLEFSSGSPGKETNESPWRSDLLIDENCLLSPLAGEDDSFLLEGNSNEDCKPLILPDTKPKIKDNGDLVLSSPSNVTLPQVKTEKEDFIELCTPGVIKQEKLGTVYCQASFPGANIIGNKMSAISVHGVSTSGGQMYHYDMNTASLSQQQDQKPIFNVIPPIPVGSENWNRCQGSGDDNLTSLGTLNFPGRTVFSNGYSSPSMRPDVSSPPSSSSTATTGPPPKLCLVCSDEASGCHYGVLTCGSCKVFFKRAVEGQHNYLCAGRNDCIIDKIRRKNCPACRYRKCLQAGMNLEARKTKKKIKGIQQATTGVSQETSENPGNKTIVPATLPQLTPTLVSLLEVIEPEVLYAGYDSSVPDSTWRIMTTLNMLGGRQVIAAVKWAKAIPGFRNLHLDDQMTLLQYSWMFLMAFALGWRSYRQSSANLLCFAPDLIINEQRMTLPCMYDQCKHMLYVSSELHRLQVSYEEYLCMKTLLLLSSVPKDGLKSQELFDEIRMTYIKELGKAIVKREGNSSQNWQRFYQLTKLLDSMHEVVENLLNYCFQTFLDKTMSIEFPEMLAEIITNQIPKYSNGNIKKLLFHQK
# Method in brief: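 Quantitative HTS using CellSensor MMTV-bla HeLa cells in charcoal/dextran-treated serum; compounds tested up to 92 uM. After 18 h at 37 C, CCF4 dye reported reporter induction.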
# [6] = target: Glucocorticoid receptor (Homo sapiens) (UniProt P04150); assay: qHTS assay for small molecule antagonists of glucocorticoid receptor signaling (AID 588533; active means well fitted inhibition curve with a large enough effect in the signal ratio, with a control signal flat, not every such curve was filed as active; the % refers to the signal ratio;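 further: cells stimulated with 2 nM dexamethasone as agonist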); conditions: HeLa MMTV-bla, GRE beta-lactamase ratio, antagonist mode, 18 h; series mostly up to 76.8 µM
# Method in brief: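 Antagonist-mode qHTS: compound titrations added to GRE-bla HeLa cells, then dexamethasone 2 nM final; 18 h, 37 C. CCF4 FRET fluorescence normalized to dexamethasone and DMSO; IC50 from Hill fit.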
# [7] = target: Peroxisome proliferator-activated receptor delta (Homo sapiens) (UniProt Q03181); assay: qHTS assay for small molecule agonists of peroxisome proliferator-activated receptor delta signaling (AID 588534); conditions: HEK293T PPARdelta-UAS-bla, beta-lactamase ratio, 18 h; series mostly up to 76.7 µM
# Chain of Peroxisome proliferator-activated receptor delta (Homo sapiens) (Q03181 whole entry, looked up): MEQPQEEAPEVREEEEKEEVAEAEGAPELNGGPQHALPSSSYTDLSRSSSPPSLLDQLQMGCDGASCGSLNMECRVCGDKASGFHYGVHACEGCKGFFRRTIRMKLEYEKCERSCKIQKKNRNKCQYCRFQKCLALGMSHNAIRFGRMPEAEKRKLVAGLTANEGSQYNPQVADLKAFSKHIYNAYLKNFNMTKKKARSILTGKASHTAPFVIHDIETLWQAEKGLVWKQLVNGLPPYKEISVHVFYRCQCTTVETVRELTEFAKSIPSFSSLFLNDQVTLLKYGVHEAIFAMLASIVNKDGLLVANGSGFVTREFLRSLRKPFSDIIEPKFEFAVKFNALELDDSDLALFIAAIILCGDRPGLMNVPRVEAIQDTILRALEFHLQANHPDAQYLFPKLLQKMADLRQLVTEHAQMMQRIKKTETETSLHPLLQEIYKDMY
# Method in brief: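 Fluorescence from CCF4 substrate cleavage by beta-lactamase reporter, read 2 hrs at RT, measured agonist activity. Compounds were tested with 18 hrs exposure at 37 C. Concentration-response data fitted to Hill equation.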
# [8] = qHTS assay for small molecule antagonists of peroxisome proliferator-activated receptor delta signaling (AID 588535; active means well fitted inhibition curve with a large enough effect in the signal ratio, with a control signal flat, not every such curve was filed as active; the % refers to the signal ratio;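 on max response: cells co-treated with a PPAR-delta agonist as stimulator during compound exposure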); conditions: HEK293T PPARd-UAS-bla, beta-lactamase FRET ratio, 18 h; 460 nm channel
# Method in brief: (§1)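 HEK293T PPAR-delta-UAS-bla cells, 4000/well, 2% charcoal/dextran FBS; 5 h 37 C; cpd titration; 18 h 37 C; CCF4 2 h RT; FI 460/530 nm; Hill fit → IC50, efficacy.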
# [9] = target: Peroxisome proliferator-activated receptor delta (Homo sapiens) (UniProt Q03181); assay: as above; conditions: HEK293T PPARd-UAS-bla, beta-lactamase FRET ratio, 18 h; series mostly up to 76.7 µM
# Method in brief: as §1
# [10] = target: Peroxisome proliferator-activated receptor gamma (Homo sapiens) (UniProt P37231); assay: qHTS assay for small molecule antagonists of peroxisome proliferator-activated receptor gamma signaling (AID 588537; active means well fitted inhibition curve with a large enough effect in the signal ratio, with a control signal flat, not every such curve was filed as active; the % refers to the signal ratio;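 further: reporter cells co-stimulated with 50 nM rosiglitazone agonist during compound treatment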); conditions: HEK293 PPARg-UAS-bla, beta-lactamase ratio, antagonist mode; series mostly up to 76.8 µM
# Chain of Peroxisome proliferator-activated receptor gamma (Homo sapiens) (P37231 whole entry, looked up): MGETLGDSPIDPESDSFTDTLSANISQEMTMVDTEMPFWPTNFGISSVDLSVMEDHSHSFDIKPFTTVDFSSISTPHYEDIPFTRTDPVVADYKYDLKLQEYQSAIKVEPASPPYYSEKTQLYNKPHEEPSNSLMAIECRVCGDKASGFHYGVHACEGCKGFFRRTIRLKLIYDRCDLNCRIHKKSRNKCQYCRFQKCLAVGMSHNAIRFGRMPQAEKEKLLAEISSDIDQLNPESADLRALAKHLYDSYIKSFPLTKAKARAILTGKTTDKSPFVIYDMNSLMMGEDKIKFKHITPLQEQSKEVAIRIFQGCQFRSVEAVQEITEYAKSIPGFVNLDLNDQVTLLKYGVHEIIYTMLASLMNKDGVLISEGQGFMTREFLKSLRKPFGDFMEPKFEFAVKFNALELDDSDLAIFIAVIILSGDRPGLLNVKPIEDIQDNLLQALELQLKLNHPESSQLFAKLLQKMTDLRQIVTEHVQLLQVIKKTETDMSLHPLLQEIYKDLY
# Method in brief: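 Antagonist mode, beta-lactamase reporter in HEK293; charcoal/dextran FBS 1%; 3000 cells/well, 37 C 6-6.5 h; cpd titration + rosiglitazone 50 nM final, 16 h 37 C; CCF4, 2 h RT; 460/530 nm; Hill fit → IC50, efficacy.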
# [11] = target: Vitamin D3 receptor (Homo sapiens) (UniProt P11473); assay: qHTS assay for small molecule antagonists of vitamin D receptor signaling (AID 588541); conditions: HEK293T VDR-UAS-bla, beta-lactamase ratio, antagonist mode; series mostly up to 76.7 µM;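 further: receptor activated by calcitriol during compound treatment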
# Chain of Vitamin D3 receptor (Homo sapiens) (P11473 whole entry, looked up): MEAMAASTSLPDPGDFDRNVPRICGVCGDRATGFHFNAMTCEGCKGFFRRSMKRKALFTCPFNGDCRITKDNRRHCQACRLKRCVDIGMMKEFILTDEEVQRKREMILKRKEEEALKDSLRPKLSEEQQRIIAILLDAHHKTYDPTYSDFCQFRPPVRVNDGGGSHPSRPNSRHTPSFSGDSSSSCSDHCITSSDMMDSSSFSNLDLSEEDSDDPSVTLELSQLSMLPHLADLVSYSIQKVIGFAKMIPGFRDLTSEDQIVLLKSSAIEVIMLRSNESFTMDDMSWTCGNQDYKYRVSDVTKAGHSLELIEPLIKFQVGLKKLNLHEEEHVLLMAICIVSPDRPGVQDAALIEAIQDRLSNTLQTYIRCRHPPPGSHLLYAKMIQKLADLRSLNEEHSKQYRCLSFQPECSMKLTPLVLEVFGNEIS
# Method in brief: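 Antagonist-mode beta-lactamase reporter assay: HEK293T VDR-UAS-bla cells were exposed to titrated compound alongside 1-alpha,25-dihydroxyvitamin D3 at 3 nM final for 16 h. Values were normalized to the 50 nM agonist control and DMSO basal, with IC50 and efficacy from Hill equation fits.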
# [12] = target: Vitamin D3 receptor (Homo sapiens) (UniProt P11473); assay: qHTS assay for small molecule agonists of vitamin D receptor signaling (AID 588543); conditions: HEK293T VDR-UAS-bla, beta-lactamase ratio, 16 h; series mostly up to 76.8 µM
# Method in brief: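 Reporter cells (HEK293T, VDR-UAS-bla) were seeded in medium with 2% charcoal-stripped serum and incubated 5 h, then compounds in concentration series were added for 16 h at 37 °C. Stimulation was scaled between DMSO basal and 50 nM 1α,25-dihydroxyvitamin D3.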
# [13] = qHTS assay for small molecule activators of the nuclear factor-kappa B (NF-kB) signaling pathway (AID 651749; active means well fitted activation curve with a large enough effect in the signal ratio; the % refers to the signal ratio); conditions: NF-kB-bla ME-180 cells, beta-lactamase FRET ratio, 16 h; stronger effect = higher value
# Method in brief: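 Readout: beta-lactamase reporter driven by an NF-kB response element, detected fluorescently as loss of FRET. Cells were the ME-180 line, treated 16 hr at 37C with pin-transferred compound.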
# [14] = target: Mitogen-activated protein kinase 10 (Mus musculus) (UniProt Q61831); assay: JNK3 AlphaScreen Assay (AID 530; active means well fitted curve in either direction with a large enough effect, not every such curve was filed as active;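 further: kinase came from lysate of stimulated human HepG2 cells; signal reports phosphorylation of biotinylated GST-cJun 1-79 at Ser73 with 10 µM ATP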); conditions: JNK3 lysate, c-Jun phosphorylation; series mostly up to 57.1 µM
# Method in brief: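 Compound titrations were preincubated 15 minutes at room temperature with substrate, antibody and pre-activated JNK3-containing HepG2 lysate. Reactions were started with 10 uM ATP and stopped with EDTA-containing bead buffer for AlphaScreen detection.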
# [15] = target: Peroxisome proliferator-activated receptor gamma (Homo sapiens) (UniProt P37231); assay: qHTS assay for small molecule agonists of peroxisome proliferator-activated receptor gamma signaling (AID 588536; active means well fitted curve in the direction sought with a large enough effect in the signal ratio, with a control signal flat, not every such curve was filed as active; the % refers to the signal ratio); conditions: HEK293 PPARg-UAS-bla, beta-lactamase ratio, 16 h, percent of rosiglitazone response, DMSO as zero; series mostly up to 76.7 µM
# Method in brief: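 HEK293 UAS-bla reporter line, 1% charcoal/dextran FBS; titration, 16 h, 37 C; CCF4 loading 2 h RT; fluorescence 460/530 nm. Normalized to rosiglitazone 2 uM = 100%, DMSO = 0%.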
# [16] = qHTS assay for small molecule agonists of the antioxidant response element (ARE) signaling pathway (AID 651741; active means well fitted activation curve with a large enough effect in the signal ratio; the % refers to the signal ratio; further: potency means the concentration at half of the fitted maximal effect); conditions: HepG2 ARE-bla reporter, beta-lactamase FRET ratio, 16 h; series mostly up to 96 µM
# Method in brief: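 Quantitative HTS in HepG2 cells stably expressing an ARE-beta-lactamase reporter; 16 h compound exposure at 37 C, followed by 2 h room-temperature incubation with LiveBLAzer B/G FRET substrate and fluorescence measurement.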
# [17] = qHTS assay for small molecule antagonists of the retinoid-related orphan receptor gamma (ROR-gamma) signaling pathway - cell viability counter screen (AID 720652; active means well fitted curve in the direction sought with a large enough effect in the repeat runs; an effect the other way counts as inactive or inconclusive;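 further: compound exposure lasted 16 hr before ATP read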); conditions: RORgamma reporter cell line viability counter screen; series mostly up to 92.2 µM
# Method in brief: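 Luminescence from CellTiter-Glo after 30 min at room temperature reported cellular ATP as the cytotoxicity measure. Cells were the CHO reporter line with doxycycline-induced ROR-gamma expression, exposed to compound for 16 hr at 37 C.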
# [18] = Cell Viability - N2a (AID 540; active means well fitted curve in the direction sought with a large enough effect; an effect the other way counts as inactive or inconclusive;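 further: cells exposed to compound for 40 h at 37 °C; nearly all actives have a fitted effect of over 45% in size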; further: potency means the concentration at half of the fitted maximal effect); conditions: N2a mouse neuroblastoma cell viability; activity change, negative = cytotoxicity: at 92.2 µM (top of the series)
# Method in brief: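 Luminescent ATP signal (CellTiter-Glo, 20 min at room temperature) served as the viability read-out after N2a cells were treated with compounds for 40 hours at 37 °C. Concentration-response data were fitted to the Hill equation for AC50.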
# [19] = target: Bile acid receptor (Homo sapiens) (UniProt Q96RI1); assay: qHTS assay for small molecule agonists of farnesoid X receptor signaling (AID 588527); conditions: HEK293T FXR-UAS-bla, beta-lactamase ratio, 16 h; stronger effect = higher value
# Chain of Bile acid receptor (Homo sapiens) (Q96RI1 whole entry, looked up): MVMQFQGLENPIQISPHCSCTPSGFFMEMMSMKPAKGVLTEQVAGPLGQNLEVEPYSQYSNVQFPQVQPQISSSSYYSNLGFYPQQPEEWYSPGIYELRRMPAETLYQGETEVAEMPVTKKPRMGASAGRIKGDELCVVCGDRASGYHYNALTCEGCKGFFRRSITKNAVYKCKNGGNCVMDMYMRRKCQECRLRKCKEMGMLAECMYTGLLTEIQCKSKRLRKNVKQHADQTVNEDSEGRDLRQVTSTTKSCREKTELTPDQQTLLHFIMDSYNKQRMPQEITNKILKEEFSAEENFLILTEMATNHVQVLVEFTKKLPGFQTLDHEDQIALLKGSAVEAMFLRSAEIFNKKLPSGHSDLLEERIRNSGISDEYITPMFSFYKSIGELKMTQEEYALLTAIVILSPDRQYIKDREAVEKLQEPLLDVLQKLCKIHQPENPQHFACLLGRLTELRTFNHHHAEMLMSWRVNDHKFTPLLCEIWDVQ
# Method in brief: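 Quantitative HTS used FXR-UAS-bla HEK293T cells with 16 h compound incubation at 37 C. EC50 values came from concentration-response curves normalized to chenodeoxycholic acid.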
# [20] = target: Estrogen receptor (Homo sapiens) (UniProt P03372); assay: qHTS assay for small molecule agonists of estrogen receptor alpha signaling (AID 588514); conditions: ER-alpha-UAS-bla HEK293, beta-lactamase ratio, 18 h; series mostly up to 76.8 µM; further: nearly all actives have a fitted effect of over 70% in size
# Chain of Estrogen receptor (Homo sapiens) (P03372 whole entry, looked up): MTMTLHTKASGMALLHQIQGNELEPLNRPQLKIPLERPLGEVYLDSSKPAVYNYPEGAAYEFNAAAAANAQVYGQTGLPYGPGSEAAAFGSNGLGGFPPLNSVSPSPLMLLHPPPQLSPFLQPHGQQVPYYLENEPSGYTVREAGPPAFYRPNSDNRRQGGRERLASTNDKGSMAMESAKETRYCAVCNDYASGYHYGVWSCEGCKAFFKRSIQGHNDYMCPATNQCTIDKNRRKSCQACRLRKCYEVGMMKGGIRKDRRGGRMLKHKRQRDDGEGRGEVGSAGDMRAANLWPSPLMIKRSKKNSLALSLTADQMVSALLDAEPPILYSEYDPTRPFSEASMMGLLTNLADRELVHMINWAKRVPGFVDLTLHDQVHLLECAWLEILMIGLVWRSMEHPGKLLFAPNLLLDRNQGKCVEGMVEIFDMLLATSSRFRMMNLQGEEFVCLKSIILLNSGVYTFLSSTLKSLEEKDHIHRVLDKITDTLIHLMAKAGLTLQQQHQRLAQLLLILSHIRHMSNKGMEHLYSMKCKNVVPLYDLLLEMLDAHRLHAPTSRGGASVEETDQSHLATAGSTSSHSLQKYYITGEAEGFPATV
# Method in brief: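 Cells were plated at 5000/well, incubated 4 hrs at 37 C, dosed with compound titration series, incubated 18 hrs at 37 C, loaded with CCF4 dye for 2 hrs at RT, then fluorescence was read.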
smiles,measurement,setting,value
Cc1ccc(OP(=O)(Oc2ccc(C)cc2)Oc2ccc(C)cc2)cc1,Potency,[1],> 92 µM (inactive)
same,Potency,[2],> 92 µM (inactive)
same,Potency,[3],inactive
same,Potency,[4],25.1 µM (active)
same,activation,[5],-0.0057% (inactive) and -10.3% (inactive)
same,outcome,[6],inactive
same,outcome,[7],inactive
same,max response,[8],2.39% and -12%
same,outcome,[9],inactive
same,Potency,[10],inactive
same,outcome,[11],inactive
same,outcome,[12],inactive
same,activation,[13],-1% (inactive) and 2.01% (inactive)
O=[N+]([O-])c1ccc(O)c([N+](=O)[O-])c1,Potency,[1],> 92 µM (inactive)
same,Potency,[2],> 92 µM (inactive)
same,Potency,[14],inactive
same,outcome,[15],inactive
same,Potency,[10],inactive
same,Potency,[16],66.8 µM (active)
same,activation,[13],3.32% (inactive)
same,Potency,[17],inactive
Oc1cc(Cl)c(Cl)c(Cl)c1,Potency,[14],inactive
same,Potency,[18],31.6 µM (active)
same,Potency,[3],63.1 µM (active)
same,Potency,[4],inactive
same,activation,[19],3.7% (inactive)
same,activation,[5],5.15% (inactive)
same,Potency,[16],23.7 µM (active)
same,activation,[13],-0.357% (inactive)
CN(C)c1ccc(N=Nc2ccccc2)cc1,activation,[19],-4.32% (inactive)
same,activation,[5],0.929% (inactive)
same,outcome,[7],inactive
same,max response,[8],-40.3%
same,outcome,[9],inactive
same,outcome,[11],inactive
same,Potency,[16],37.6 µM (active)
[C-]1=CC=CC1.[C-]1=CC=CC1.[Cl-].[Cl-].[Ti+4],Potency,[14],inactive
same,Potency,[18],inactive
same,Potency,[3],inactive
same,Potency,[4],inactive
same,outcome,[12],inactive
BrCC(Br)(Br)Br,Potency,[14],inactive
same,Potency,[4],inactive
same,Potency,[20],inactive
same,activation,[19],-2.57% (inactive)
same,outcome,[7],inactive
same,outcome,[15],inactive
same,outcome,[11],inactive
same,outcome,[12],inactive
same,Potency,[16],29.8 µM (active)
Clc1ccc(C(c2ccccc2Cl)C(Cl)(Cl)Cl)cc1 (stereo not given),activation,[5],1.13% (inactive)
same,outcome,[6],inactive
same,outcome,[7],inactive
same,outcome,[15],inactive
same,Potency,[10],inactive
same,outcome,[11],inactive
same,outcome,[12],inactive
same,Potency,[16],75 µM (active) and 61.1 µM (active)
same,activation,[13],3.52% (inactive) and 5.2% (inactive)
Oc1cc(Cl)c(Cl)c(Cl)c1Cl,Potency,[14],inactive
same,Potency,[18],31.6 µM (active)
same,activation,[5],5.92% (inactive)
same,Potency,[16],11.9 µM (active)
O=[N+]([O-])c1cccc(CCl)c1,Potency,[1],> 92 µM (inactive)
same,Potency,[2],> 92 µM (inactive)
same,Potency,[14],inactive
same,Potency,[18],inactive
same,Potency,[3],50.1 µM (active)
same,activation,[5],5.78% (inactive)
same,outcome,[6],inactive
same,outcome,[11],inactive
same,outcome,[12],inactive
same,Potency,[16],42.2 µM (active)
same,activation,[13],1.19% (inactive)
N#C/C=C/C#N,Potency,[2],> 92 µM (inactive)
same,Potency,[14],inactive
same,Potency,[3],50.1 µM (active)
same,outcome,[6],inactive
same,outcome,[7],inactive
same,Potency,[16],37.6 µM (active)
same,Potency,[17],inactive
Nc1ccc(-c2ccc(N)c(Cl)c2)cc1Cl,Potency,[14],inactive
same,Potency,[3],31.6 µM (active)
same,Potency,[4],25.1 µM (active)
same,activation,[5],-5.3% (inactive) and -4.62% (inactive)
same,outcome,[15],inactive
same,Potency,[10],inactive
same,outcome,[11],inactive
same,Potency,[16],5.31 µM (active) and 12.2 µM (active)
c1ccc2c(c1)ccc1cc3c(ccc4ccccc43)cc12,Potency,[16],2.37 µM (active)
